test system: RARb:RXRa (NR concentration 270 nM, RXRa partner concentration 90 nM); test: PBM binding z-score (relative to random genomic background probes); higher = stronger binding; sequences stand for … in GC…GCGATTGACAGCGTAGAATGAAGG
In short: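 Random background probes are the reference for binding z-scores. These scores derive from regression-normalized fluorescence on custom Agilent 4×180K protein-binding microarrays incubated 1 h with ligand-free nuclear receptor dimers. Binding was detected with antibodies against each partner (one per run).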

Sequence	PBM binding z-score
TCAATGAGGTTAAAGATCAGGGAACGTGGCGTCG	2.04
TAGCTTAGGTCATTGGGCCAGTATAGTACGCATC	3.72
GGAACCAGGGCAAGTTGATAGCAGAGTTTGATGG	2.26
TTACCAAGATGAAGGTCGTTGATCCCTCTGTAGA	0.617
TCTTGTAGATCAAGCAGGTTAAGAACGCCTGAGT	0.23
TGAATGAGGTTAAAGATCAGGGCACGTGGCGTCG	2.41
ATCTCTAGGTAAGACTCCGTTCAGTGAAGAACGC	0.229
CCAGACAGGTAAAAGGTAACTCAGTCTGGTACGC	0.382
TCATATAGGTAAAAGGTGAAATTCGGTGTGGTAA	1.89
GGAACGAGGACAAGTTGATAGCAGAGTTTGATGG	1.32
TCGAGTAGGTTTGTCGGGGCATTCAGCCAACATA	0.0444
GATACAGGGTCAGCTAGAGGCCAGAGTGTGGAAA	4.25
TAGCCAAGGTCATGGGCCAGTATACCACGCGAAC	5.36
GCTAGTTGGTGAGTAAAAGGTCACACACCGGTCG	4.05
CCTACTGGGCCATCAGATCATTGATATCAACGTT	0.228
TAGCCTAGGTCATCCGGGCCAGTATAGTGTCGGC	3.77
CGTCCAAGGTCAAAGGACAGTGAAGAGATGACGG	5.21
TCACGGAGGACACGAAAGGTCAGAGCTCGACATC	4.28
AATGCAGGGTCACTAGGCCAGAGTAGGTACGAAT	4.13
CGAACTAGGTCATTGGCAGGACAGTGAATAGTAA	3.71
TCATATAGGTAATACAGGTGAAGGTCGGCATCTA	1.22
AGAATGAGGTTAAGATCAGTGAAACAGAATACAT	1.74

Source: the supplement of paper PMC6555819
